Experimental data taken from PubChem BioAssay AID1159580 (chemical genetic matrix, 2015).
Where “and” joins values, the source holds several entries; their conditions need not be identical. Equal values may be shown once. Screen size: about 5,500 compounds; about 2,000 (36%) were called active. About 18% were inconclusive and are not listed. No stated cut-off is given here; in the data, active means normalized growth mostly below about 0.91 (no sharp cut-off); inconclusive means no clear call, values can overlap the other calls; inactive means mostly above about 0.92. Some of the results follow.

Experiment: chemical genetic growth profiling, strain panel (AID 1159580);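 further: tested at 20 µM; growth read once vehicle control cultures reached saturation at 30 °C; 1 = growth at the plate median or of vehicle wells; lower values mean less growth of the strain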
Conditions: S. cerevisiae deletion strains, growth OD

Measured: normalized growth

C[C@]12CCC3c4ccc(O)cc4CCC3C1CCC2=O (stereo partly drawn)
active: locus YDL074C, strain BRE1, active compounds read low 0.766 | locus YDR137W, strain rgp1, active compounds read low 0.682 | locus YDR162C, strain NBP2, active compounds read low 0.761 | locus YDR195W, strain ref2 1.26 [resistant] | locus YDR392W, strain spt3, active compounds read low 0.625
inactive: locus YAL013W, strain DEP1, active compounds read low 0.968 | locus YAL021C, strain ccr4, active compounds read low 1 | locus YAL026C, strain drs2, active compounds read low 0.993 | locus YAL030W, strain snc1, active compounds read low 1.01 | locus YBL061C, strain skt5, active compounds read low 0.999 | locus YBR009C, strain hhf1, active compounds read low 0.953 | locus YBR021W, strain FUR4, active compounds read low 0.875 | locus YBR023C, strain chs3, active compounds read low 1.01 | locus YBR171W, strain sec66, active compounds read low 0.992 | locus YBR229C, strain ROT2, active compounds read low 0.96 | locus YBR231C, strain swc5, active compounds read low 0.975 | locus YBR279W, strain paf1, active compounds read low 0.988 | locus YCL011C, strain gbp2, active compounds read low 1.01 | locus YCL016C, strain dcc1, active compounds read low 1.01 | locus YCL029C, strain bik1, active compounds read low 0.952 | locus YCL061C, strain MRC1, active compounds read low 1.01 | locus YCL069W, strain vba3, active compounds read low 1 | locus YCR088W, strain abp1, active compounds read low 1.01 | locus YDL005C, strain med2, active compounds read low 1.02 | locus YDL035C, strain GPR1, active compounds read low 0.87 | locus YDL040C, strain nat1, active compounds read low 1.01 | locus YDL101C, strain DUN1, active compounds read low 0.987 | locus YDL134C, strain PPH21, active compounds read low 0.901 | locus YDL185W, strain tfp1, active compounds read low 0.96 | locus YDL192W, strain arf1, active compounds read low 0.98 | locus YDR001C, strain nth1, active compounds read low 1.02 | locus YDR069C, strain doa4, active compounds read low 0.993 | locus YDR101C, strain arx1, active compounds read low 0.923 | locus YDR159W, strain sac3, active compounds read low 0.959 | locus YDR297W, strain sur2, active compounds read low 1.01 | locus YDR318W, strain mcm21, active compounds read low 0.967 | locus YDR334W, strain swr1, active compounds read low 1.02 | locus YDR335W, strain msn5, active compounds read low 0.998 | locus YDR388W, active compounds read low 0.987 | locus YDR502C, strain sam2, active compounds read low 0.939 | locus YEL003W, strain gim4, active compounds read low 0.942 | locus YEL037C, strain rad23, active compounds read low 1.01 | locus YEL061C, strain CIN8 (second series), active compounds read low 1 | locus YEL061C, strain CIN8, active compounds read low 0.997 | locus YER015W, strain faa2, active compounds read low 1.01 | locus YER016W, strain bim1, active compounds read low 0.978 | locus YER110C, active compounds read low 0.985 | locus YER111C, strain swi4, active compounds read low 1.02 | locus YER155C, strain BEM2 (second series), active compounds read low 0.905 | locus YER155C, strain BEM2, active compounds read low 1 | locus YER167W, strain BCK2, active compounds read low 1.03 | locus YFR010W, strain ubp6, active compounds read low 1 | locus YGL078C, strain dbp3, active compounds read low 0.969 | locus YGL086W, strain mad1, active compounds read low 0.959 | locus YGL167C, strain pmr1, active compounds read low 1.03 | locus YGL173C, strain kem1, active compounds read low 0.963 | locus YGL227W, strain vid30, active compounds read low 1.03 | locus YGL240W, strain doc1, active compounds read low 0.944 | locus YGL248W, strain PDE1, active compounds read low 0.962 | locus YGL253W, strain hxk2, active compounds read low 0.951 | locus YGR135W, strain pre9, active compounds read low 1.02 | locus YGR252W, strain gcn5, active compounds read low 0.874 | locus YHR013C, strain ard1, active compounds read low 1.01 | locus YHR027C, strain rpn1, active compounds read low 1 | locus YHR030C, strain SLT2, active compounds read low 1.01 and 0.986 | locus YHR079C, strain IRE1 (second series), active compounds read low 0.992 | locus YHR079C, strain IRE1, active compounds read low 0.989 | locus YHR094C, strain hxt1, active compounds read low 0.999 | locus YHR129C, strain ARP1, active compounds read low 1.01 | locus YHR142W, strain chs7, active compounds read low 0.949 | locus YHR200W, strain rpn10, active compounds read low 0.984 | locus YIL066C, strain RNR3, active compounds read low 0.982 | locus YIL073C, strain SPO22, active compounds read low 0.94 | locus YIL125W, strain kgd1, active compounds read low 0.986 | locus YIR030C, strain dcg1, active compounds read low 1.02 | locus YJL092W, strain hpr5, active compounds read low 1.02 | locus YJL095W, strain BCK1 (second series), active compounds read low 1.01 | locus YJL095W, strain BCK1, active compounds read low 0.919 and 0.992 | locus YJL115W, strain asf1, active compounds read low 1.02 | locus YJL129C, strain trk1, active compounds read low 1.03 | locus YJL134W, strain LCB3, active compounds read low 0.992 | locus YJL154C, strain vps35, active compounds read low 1.02 | locus YJL164C, strain tpk1, active compounds read low 0.957 | locus YJL166W, strain qcr8, active compounds read low 0.987 | locus YJL168C, strain set2, active compounds read low 1 | locus YJL187C, strain SWE1 (second series), active compounds read low 0.969 | locus YJL187C, strain SWE1, active compounds read low 1.01 | locus YJR043C, strain POL32, active compounds read low 0.937
